The structures appear in SMILES notation. About 16,000 (7.3%) of roughly 220,000 compounds were called active. Not shown: some 25% with an inconclusive outcome. What follows is part of a selection rich in actives, with near analogues and random picks from the rest. A call without a number means that no potency is given here. Values without a mark were called inactive. The call rests on the fitted dose curve; in most records, active means well fitted inhibition curve with a large enough effect (not every such curve was filed as active); inconclusive means small, poorly fitted or top-dose-only effect, or another doubt; inactive means no such curve, though single readings can be large or run the other way.
Potency means the concentration at half of the fitted maximal effect.

Aldehyde dehydrogenase 1A1 (Homo sapiens), sequence (P00352 whole entry, looked up): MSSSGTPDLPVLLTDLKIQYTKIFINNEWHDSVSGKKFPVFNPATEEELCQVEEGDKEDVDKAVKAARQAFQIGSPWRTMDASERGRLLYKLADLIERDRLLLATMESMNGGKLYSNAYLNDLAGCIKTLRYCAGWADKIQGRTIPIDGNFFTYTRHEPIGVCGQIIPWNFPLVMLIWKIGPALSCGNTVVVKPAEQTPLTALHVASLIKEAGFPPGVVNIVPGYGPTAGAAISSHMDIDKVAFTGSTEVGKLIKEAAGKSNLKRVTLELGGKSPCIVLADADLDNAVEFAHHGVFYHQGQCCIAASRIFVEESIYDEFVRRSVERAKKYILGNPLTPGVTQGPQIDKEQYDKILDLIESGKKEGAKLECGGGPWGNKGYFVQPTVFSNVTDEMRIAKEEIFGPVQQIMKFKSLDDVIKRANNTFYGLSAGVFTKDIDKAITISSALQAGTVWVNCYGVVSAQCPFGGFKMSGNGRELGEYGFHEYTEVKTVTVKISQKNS

This assay concerns the target Aldehyde dehydrogenase 1A1 (Homo sapiens) (UniProt P00352). Briefly: qHTS Assay for Inhibitors of Aldehyde Dehydrogenase 1 (ALDH1A1). The conditions noted are these: Purified ALDH1A1, NADH fluorescence, propionaldehyde substrate; series mostly up to 75.3 µM.
As to `COc1ccc(-c2nc(SCC(=O)N3CCOCC3)n[nH]2)cc1`, the Potency result was “inactive”.

Take `CCCCN1C(=O)/C(=C2/C=CC=CN2C)SC1=S`: the Potency was 22.4 µM (active).

As to `CCOc1ccc(N2C(=O)Nc3ccccc3C2(O)C(=O)NCc2ccco2)cc1` (centres undefined), the Potency entry is “inactive”.

Take `CC(CC(=O)Nc1ccccc1)n1ccnc1` (centres undefined): the Potency result is “inactive”.

Regarding `O=C1CC2(CC(c3ccc(Cl)cc3)=NO2)C(=O)N1c1ccccc1` (centres undefined), the Potency entry is “inactive”.

`CC1=CC(=C(C#N)c2nc3ccccc3s2)C=C(C)N1c1ccc(F)cc1F`: the Potency entry was “inactive”.

Regarding `COc1ccccc1N(CC(=O)Nc1ccc(C(F)(F)F)cc1)S(C)(=O)=O`, the Potency entry is “inactive”.

As to `O=C(Nc1ccc(S(=O)(=O)N2CCc3ccccc3C2)cc1)c1ccccc1`, the Potency entry is “inactive”.

For the compound `Nc1ccc(Cl)c(S(=O)(=O)Nc2ccccc2Cl)c1`, the Potency entry was “inactive”.

Turning to `COCCn1c(C)cc(C(=O)CSc2ncnc3sc4c(c23)CCC4)c1C`, the Potency entry was “inactive”.

Take `CCOc1ccccc1/C=c1\sc2nc(-c3ccco3)nn2c1=O`: the Potency is 28.2 µM (active).

In the case of `Cn1c(SCc2c(F)cccc2Cl)nnc1-c1cnccn1`, the Potency was 12.6 µM (active).

On to `OCC1(Cc2ccccc2)CCN(Cc2cc3ccccc3o2)CC1`, for which the Potency entry was “inactive”.

`O=C(CSc1nnc(-c2cccnc2)n1Cc1ccco1)c1ccc(Cl)cc1`: the Potency result is “inactive”.

For the compound `Cc1ccc(O)c(CNc2nc3ccccc3n2C)c1`, the Potency entry is “inactive”.

`CSc1ccc(S(=O)(=O)NCc2ccc(Cl)cc2)cc1`: the Potency was 22.4 µM (active).

For `CCn1c(COc2ccccc2)nnc1SCC(=O)NCc1ccco1`, the Potency result is “inactive”.

Regarding `Cc1ccc(C2=N/C(=C\c3ccc(OS(=O)(=O)c4ccc(C)cc4)cc3)C(=O)O2)cc1`, the Potency was 25.1 µM (active).

In the case of `O=C(NCc1ccccc1Cl)c1csc2c1CCCCC2`, the Potency entry was “inactive”.

In the case of `Cc1nc2ccccc2c2oc(C(=O)NCC3CCCO3)cc12` (centres undefined), the Potency was 14.1 µM (active).

With `CN(CC(=O)Nc1ccccc1[N+](=O)[O-])Cc1ccc(Br)cc1`, the Potency result is “inactive”.

Turning to `COc1ccccc1NC(=O)CSc1nnc(Cc2cccn2C)n1-c1ccc(F)cc1`, the Potency was 17.8 µM (active).

As to `CCOC(=O)c1c(C)oc2cc(Br)c(OCC(N)=O)cc12`, the Potency result was “inactive”.

Turning to `Cc1cccc(NC(=O)c2nnn(-c3cccc(C(F)(F)F)c3)c2N)c1`, the Potency result was “inactive”.

Turning to `Clc1cc(-c2ccc(/C=N/n3cnnc3)o2)ccc1Br`, the Potency entry is “inactive”.

For `O=C(Nc1ccc(Cl)c(Cl)c1)N1CC=C(c2ccccc2)CC1`, the Potency result is “inactive”.

Consider `CCOC(=O)c1c(CN(C)C)n(-c2ccccc2)c2cc(Br)c(O)cc12`, for which the Potency result is “inactive”.

For `Cc1cc2ccccc2n1CCC(=O)O`, the Potency entry was “inactive”.

As to `CCCCNc1nc2c(c(=O)n(C)c(=O)n2C)n1Cc1cccc(OC)c1`, the Potency result was “inactive”.

Turning to `Cc1ccc(N2C(=O)C3CC3C2=O)cc1` (centres undefined), the Potency result was “inactive”.

On to `NC1CCN(O)C1=O` (centres undefined), for which the Potency result was “inactive”.

`Nc1nonc1C(=O)NCCc1ccccc1`: the Potency result was “inactive”.

As to `COc1ccc(CC(=O)NCc2nnc(SCC(=O)Nc3nccs3)n2C)cc1`, the Potency entry is “inactive”.

As for `CC(=O)c1cc(-c2ccccc2)n(CC(=O)NC2CCCCC2)c1C`, the Potency entry was “inactive”.

Take `COc1ccc(-c2csc(NC(=O)CCCc3cccs3)n2)cc1`: the Potency result is “inactive”.

Turning to `CC(c1ccco1)N(C(=O)COc1ccccc1[N+](=O)[O-])c1ccccn1` (centres undefined), the Potency entry is “inactive”.

Consider `CSc1cccc(NC(=S)N(Cc2ccccc2)Cc2ccccn2)c1`, for which the Potency result was “inactive”.

`COC(=O)C1=C(C)N(c2ccc(C)cc2)/C(=C/c2ccc(O)cc2)C1=O`: the Potency entry is “inactive”.

In the case of `O=C(O)Cc1ccc(-c2ccccc2)cc1`, the Potency entry was “inactive”.

On to `Cc1ccc(NC(=O)c2csc3c2CCCC3)cc1`, for which the Potency is 20 µM (active).

In the case of `Cc1cc(C)c(NC(=O)C[N+](C)(C)CC(O)COc2cccc3ccccc23)c(C)c1` (centres undefined), the Potency entry was “inactive”.

On to `CCC(C(=O)Nc1ccc(C(C)C)cc1)c1ccccc1` (centres undefined), for which the Potency entry was “inactive”.

Turning to `CC1(C)CCc2nc(SCc3ccccc3)c(C#N)cc2C1`, the Potency entry is “inactive”.

`C=C(C)C1CC=C(C)/C(=N/NC(=O)CCCNc2cccc(C)c2)C1` (centres undefined): the Potency entry was “inactive”.

For `CSc1nc(C)nc(C2CC2)c1C#N`, the Potency result is “inactive”.

Regarding `COC(=O)c1cc2c(ccn2C)n1C`, the Potency result is “inactive”.

In the case of `O=c1c2ccccc2oc2nc(C3CCCCC3)n(Cc3ccco3)c(=O)c12`, the Potency result was “inactive”.

Turning to `Cc1ccc(-c2noc(CSc3nnnn3-c3ccccc3)n2)cc1`, the Potency was 7.08 µM (active).

Turning to `O=C(CSc1nc2[nH]ncc2c(=O)n1-c1ccccc1)N1CCCc2ccccc21`, the Potency entry was “inactive”.

As for `CC(C)CCC(C)NC(=O)c1ccc2nccnc2c1` (centres undefined), the Potency is 20 µM (active).

Regarding `O=C(CSc1nc2ccc(Nc3nc(N4CCOCC4)nc(N4CCOCC4)n3)cc2s1)NCc1ccco1`, the Potency result is “inactive”.

With `CCOC(=O)CCC(=O)OCC(=O)NC(C)C1CC2CCC1C2` (centres undefined), the Potency is 15.8 µM (active).

Regarding `S=c1[nH]nc(COc2ccccc2)n1-c1ccccc1`, the Potency entry was “inactive”.

As for `CCN=c1sc(C(=O)Nc2ccccc2)c(C)n1CC`, the Potency entry was “inactive”.

On to `C/[N+]([O-])=C\c1ccc([N+](=O)[O-])o1`, for which the Potency entry is “inactive”.

With `CCC(C)(C)NC(=O)C(c1ccccn1)N(C(=O)c1csnn1)c1ccccc1` (centres undefined), the Potency result was “inactive”.

On to `O=C(Nc1ccc(F)c([N+](=O)[O-])c1)C1CC(=O)N(Cc2ccccc2)C1` (centres undefined), for which the Potency result was “inactive”.

In the case of `Cc1ccc(C(=O)N2CCCCCC2)cc1Br`, the Potency entry was “inactive”.

In the case of `Cc1ccccc1NC(=O)NC1(C(=O)N2CCCC2)CCCCC1`, the Potency entry is “inactive”.

With `Cc1nc2cc(NC(=O)NC3CC3)ccc2n1C`, the Potency entry was “inactive”.

For `CC(C)c1nc(CNC(=O)CC2C(=O)NCCN2Cc2ccoc2)cs1` (centres undefined), the Potency entry was “inactive”.

Turning to `c1ccc2sc(SCCSc3nc4ccccc4s3)nc2c1`, the activity, negative = inhibition is 3.19% [at 13.5 µM].

`CS(=O)(=O)N1CCN(c2ccc(C(=O)NC3C4CC5CC(C4)CC3C5)cc2[N+](=O)[O-])CC1` (centres undefined): the Potency was 14.1 µM (active).

Turning to `C=CCNC(=S)NNc1ncnc2sc3c(c12)CC(C)(C)OC3`, the Potency was 1.41 µM (active).

Regarding `COc1ccc(NC(=O)C(=O)NCC(=O)Nc2cccc(C(F)(F)F)c2)cc1`, the Potency entry was “inactive”.

On to `COc1ccc(OC)c(NC(=O)N[C@H](Cc2ccccc2)C(=O)NN)c1`, for which the Potency result was “inactive”.

On to `CCOC(=O)Nc1ccccc1N1C(=O)c2ccccc2C1=O`, for which the Potency result was “inactive”.

Turning to `O=C(CSc1nnc(-c2cccs2)n1-c1ccccc1)NCc1ccco1`, the Potency entry is “inactive”.

`COc1ccc(N2CCN(CCCNC(=O)C3CCN(S(=O)(=O)N4CCOCC4)CC3)CC2)cc1`: the Potency entry was “inactive”.
